PubChem BioAssay (NCI)
This is part of a sample that, as a whole, favours compounds with a hit. Of some 79,000 tested, about 15% had one in any assay. No stated cut-off is given here; in the data, active means growth inhibition above about 70%; inactive means the rest.

How the values were obtained:
[1] = NCI Yeast Anticancer Drug Screen. Data for the rad50 strain (AID 155);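 further: 0% = growth of vehicle-only cultures of the same strain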; settings: S. cerevisiae rad50 strain growth inhibition; at 50.0 µM; stronger effect = higher value
Outline: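 Relative growth inhibition (compound vs vehicle) was measured in yeast with a defined repair-gene alteration.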

[2] = NCI Yeast Anticancer Drug Screen. Data for the mec2-1 strain (AID 157); settings: S. cerevisiae mec2-1 strain, at 50.0 µM, stronger effect = higher value
Outline: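 Strain: mec2-1 (DNA repair/cell cycle alteration). Compound exposure, then growth measured; inhibition expressed relative to vehicle.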

[3] = NCI Yeast Anticancer Drug Screen. Data for the sgs1 mgt1 strain (AID 161);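 further: 0% = growth of cultures given vehicle only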; settings: S. cerevisiae sgs1 mgt1 strain, at 50.0 µM, stronger effect = higher value
Outline: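 Genetically altered yeast, compound exposure, growth inhibition relative to vehicle.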

[4] = NCI Yeast Anticancer Drug Screen. Data for the cln2 rad14 strain (AID 165);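 further: 0% = growth equal to vehicle treated cultures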; settings: S. cerevisiae cln2 rad14 strain, at 50.0 µM, stronger effect = higher value
Outline: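 Compounds are applied to the cln2 rad14 yeast strain, and growth is then compared with that of vehicle-treated cultures to give inhibition.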

[5] = NCI Yeast Anticancer Drug Screen. Data for the bub3 strain (AID 167); settings: S. cerevisiae bub3 mutant strain, at 50.0 µM, stronger effect = higher value
Outline: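 Screening used yeast with an engineered genetic alteration affecting cell cycle control. Compound-exposed cultures were compared with vehicle cultures, and reduced growth was taken as inhibition.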

[6] = NCI Yeast Anticancer Drug Screen. Data for the mlh1 rad18 strain (AID 175); settings: S. cerevisiae mlh1 rad18 strain growth inhibition; at 50.0 µM; stronger effect = higher value
Outline: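 Read-out is yeast growth inhibition, calculated against vehicle-only controls. The compound was applied to a strain engineered with DNA damage repair alterations.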

Measured: growth inhibition

O=C1OC2C(O)COC2(O)C1(O)Cc1c[nH]c2ccccc12 (stereo unspecified)
inactive: [1] 14.1% | [2] -6.4% | [3] -5.45% | [4] 0.5% | [5] 3.35% | [6] -11.2%

O=C(c1ccccc1)n1c2ccccc2c2ccccc21
inactive: [1] 9.55% | [2] -3.3% | [3] 17.6% | [4] -1% | [5] 26.2% | [6] 26.2%

COc1ccc(C(O)C2CC(=O)NN=C2C)cc1OC (stereo unspecified)
inactive: [1] 8.05% | [2] -0.85% | [3] -3.3% | [4] 6.7% | [5] 8.7% | [6] -1.7%

O=c1[nH]cccc1O
inactive: [1] 5.2% | [2] 5.5% | [3] -17% | [4] 10.4% | [5] -8.8% | [6] 7.25%

C1CC(CCN2CCOCC2)CCN1
inactive: [1] -16.4% | [2] -46.6% | [3] -17.3% | [4] 9.8% | [5] -2.7% | [6] -8.45%

N#CCCOCCN1CCN(c2cccc(Cl)c2)CC1
inactive: [1] 9.85% | [2] -7.8% | [3] 12% | [4] -2.6% | [5] 51.6% | [6] 23.1%

CCC(=O)NC(Nc1cccc(F)c1)(C(F)(F)F)C(F)(F)F
inactive: [1] -28.5% | [2] -36.6% | [3] -20.7% | [4] 13.3% | [5] -20.9% | [6] -66.8%

COc1ccc([Se][Se]c2ccc(OC)cc2NC(C)=O)c(NC(C)=O)c1
inactive: [1] 19.8% | [2] -6.8% | [3] 18.1% | [4] 16.1% | [5] 27.9% | [6] 7.15%

N#CCCC1C(C#N)C2CC1C1C3C=CC(C3)C21 (stereo unspecified)
inactive: [1] 9.1% | [2] 11.2% | [3] 30.5% | [4] 28.5% | [5] -4.5% | [6] 26.2%

CC(=O)NNc1nc(C)c(C(=O)NNC(=O)C(=O)Nc2cccc(C(C)=O)c2)s1
inactive: [1] 7.3% | [2] 0.5% | [3] -23.1% | [4] 36.5% | [5] 0.85% | [6] -12.3%

O=C(O)C1CC=CCC1c1c2ccc(=O)cc-2oc2cc(O)ccc12 (stereo unspecified)
inactive: [1] 48.5% | [2] 27.8% | [3] 15.8% | [4] -5.25% | [5] 32.9% | [6] 13.6%

CC1(C)Nc2cc3c(cc2-n2cccc21)oc1ccccc13
inactive: [1] 17.3% | [2] -3.55% | [3] 39.5% | [4] 45.6% | [5] 30.4% | [6] 27.4%

COC(=O)c1cc(CN(C)C)c(O)c(CN(C)C)c1
inactive: [1] -20.3% | [2] -10.8% | [3] -34% | [4] -3.7% | [5] 2% | [6] -29%

CCCCCCCCOC1OC(COC(C)=O)C(OC(C)=O)C(OC(C)=O)C1OC(C)=O (stereo unspecified)
inactive: [1] -3% | [2] 3.75% | [3] -4.45% | [4] 6.75% | [5] -35.5% | [6] -6.95%

Cc1c(C(=O)C/C(=N\O)C(=O)Nc2cc(Cl)c(Cl)cc2Cl)[n+](=O)c2ccccc2n1[O-]
inactive: [1] 21.8% | [2] 14.3% | [3] 22.1% | [4] 14.7% | [5] 21.4% | [6] 32.4%

O=c1cc(-c2ccccc2)[nH]c2[nH]n(-c3ccccc3)c(=O)c12
inactive: [1] 8.55% | [2] 14.2% | [3] 24.8% | [4] -10.2% | [5] -9.55% | [6] 16.4%

CC(NC(=O)OC(C)(C)C)C(=O)C(N)=O (stereo unspecified)
inactive: [1] -16.2% | [2] 2.7% | [3] -27.9% | [4] 19.1% | [5] 8.25% | [6] -11.5%

Cn1c(=O)cc(NC2OC(CO)C(O)C(O)C2O)[nH]c1=O (stereo unspecified)
inactive: [1] 2.1% | [2] -3.3% | [3] 24.8% | [4] -5.3% | [5] 0.75% | [6] 11.5%

CC(C)N(CCN1CCCCC1)c1ccccn1
inactive: [1] -0.9% | [2] 18.2% | [3] 7.2% | [4] -75.5% | [5] 10.3% | [6] 14.9%

c1ccc2c(c1)CNNC2
inactive: [1] 11.3% | [2] -4.4% | [3] -5.55% | [4] 11.3% | [5] 15.8% | [6] -8.1%

CC(C)CC(NC(=O)C(CS)NC(=O)CN1C(=O)CCC1=O)C(N)=O (stereo unspecified)
inactive: [1] 15.1% | [2] -2.5% | [3] 4.65% | [4] -17.1% | [5] 13.3% | [6] 19.8%
